Records with an inconclusive call do not appear. A call without a number means that no potency is given here. Values without a mark were called inactive. The source made the active and inactive calls. Calls come from the whole dose curve; as a rule, active = well fitted activation curve with a large enough effect in the signal ratio in the repeat runs (not every such curve was filed as active); inconclusive = weak or mixed curves; inactive = flat fitted curve, though single readings scatter; the % refers to the signal ratio.

A short description of this test: p53 small molecule agonists, cell-based qHTS assay (AID 1963582). The settings on record: HCT-116 p53RE-bla reporter, beta-lactamase FRET ratio, 16 h; series mostly up to 66 µM. The source says: National Center for Advancing Translational Sciences [NCATS]
Division of Preclinical Innovation [DPI]
U.S. Environmental Protection Agency [EPA]
National Institutes of Environmental Health Sciences [NIEHS]
National Toxicology Program [NTP]
U.S. Food and Drug Administration [FDA]
p53, a tumor suppressor protein, is activated following cellular insult, including DNA damage and other cellular stresses. The activation of p53 regulates cell fate by inducing DNA repair, cell cycle arrest, apoptosis, or cellular senescence. The activation of p53, therefore, is a good indicator of DNA damage and other cellular stresses. […] The activation of the reporter gene under culture conditions can be detected by fluorescence intensity. This cell line was used to screen the Tox21 10K compound library in a 1536-well plate format and to identify agonists that activate the p53 signaling pathway.
Tox21 Assay Protocol Summary:
The p53RE-bla cells were dispensed at 4,000 cells/5 ul/well in 1536-well black wall/clear bottom plates using a Multidrop dispenser. After the assay plates were incubated at a 37 C/5% CO2 incubator for 5 hours, 23 nL of compounds dissolved in DMSO, positive controls or DMSO only was transferred to the assay plate by a pin tool. The plates were incubated at 37 C for 16 hours. After 1 uL of LiveBLAzerTM B/G FRET substrate was added using a Flying Reagent Dispenser, the plates were incubated at room temperature for 2 hours, and fluorescence intensity was measured by an Envision plate reader.
Turning to `CC(C)(C)CC(C)(C)c1ccc(Nc2ccc(C(C)(C)CC(C)(C)C)cc2)cc1`, the activation was 4.39% [at 5.99 µM].
Turning to `C=C(C)C(=O)NCCC[N+](C)(C)C`, the Potency entry is “inactive”.
`CC(=O)Nc1ccc(N=Nc2cc(C)ccc2O)cc1`: the Potency entry was “inactive”.
Same read-out and setting: next, `COC(=O)c1ccc(C)cc1C1=NC(C)(C(C)C)C(=O)N1` (stereo not given): “inactive”; `COc1ccc(C)cc1`: “inactive”; `[O-][n+]1ccc(Cl)cc1`: “inactive”.
On the same count and under the same terms, next, `COC(=O)c1cc(Cl)ccc1NS(=O)(=O)C(F)(F)F`: “inactive”; `Cc1cc(CCC(=O)OCCOCCOCCOC(=O)CCc2cc(C)c(O)c(C(C)(C)C)c2)cc(C(C)(C)C)c1O`: “inactive”.
On the same count and under the same terms, next, `C(=C\c1ccccc1)/c1ccccc1`: “inactive”; `CS(=O)(=O)O`: “inactive”.
With `O=C1Nc2ccccc2C1=O`, the Potency entry was “inactive”.
Consider `O=C(O)c1cc(O)c(O)c(O)c1`, for which the Potency result was “inactive”.
The same measure, in the same setting: next, `FC(F)(F)C(Cl)(Cl)Cl`: “inactive”; `C1CCCC1`: “inactive”.
On the same count and under the same terms, in the case of `O=[N+]([O-])c1ccc2c(c1)Cc1ccccc1-2` it was “inactive”; in that of `O=C(O)c1ccccc1S`, “inactive”; in that of `C=C(C)C(=O)OCCOCCOCCOC(=O)C(=C)C`, “inactive”.
In the case of `COc1ccc(C(=O)CC(=O)c2ccc(C(C)(C)C)cc2)cc1`, the Potency entry was “inactive”.
Still for that read-out and setting: next, `COCCOCCOCCOCCOCCO`: “inactive”; `C[Si](C)O[Si](C)(C)O[Si](C)(C)O[Si](C)C`: “inactive”; `O=S(=O)(O)CO`: “inactive”.
For `CC(=O)O[C@H](CC(=O)[O-])C[N+](C)(C)C`, the Potency entry is “inactive”.
Take `CCCCCCCC/C=C\CCCCCCCC(=O)OCCCC`: the activation was -0.177% [at 13.5 µM].
For the molecule `CCCCCCCCCCC`, the Potency entry is “inactive”.
Still for that read-out and setting: in the case of `CCCC(=O)CC` it was “inactive”; in that of `CC1=CCC(O)(C(C)C)CC1` (stereo not given), “inactive”.
Same read-out and setting: in the case of `CCCCCCCC(=O)[O-].CCCCCCCC(=O)[O-].[Zn+2]` it was “inactive”; in that of `CCC(=O)OC(C)c1ccccc1` (stereo not given), “inactive”; in that of `CC(C)CC(O)Cc1ccccc1` (stereo not given), “inactive”.
The same measure, in the same setting: next, `Cc1cccc(C)c1NC(=O)CN1CCCCCC1`: “inactive”; `O=C(CCNNC(=O)c1ccncc1)NCc1ccccc1`: “inactive”; `CC1=CCC(C(C)(C)O)CC1` (stereo not given): “inactive”.
As for `O=C1CC2CC1C1CCCC21` (stereo not given), the Potency entry was “inactive”.
On the same count and under the same terms, next, `C=CC(C)(CCC=C(C)C)OC(=O)CC` (stereo not given): “inactive”; `O=C(O)c1ccccc1-n1cc(C(=O)O)c(=O)c2cc(Nc3c(F)cc(F)cc3Cl)c(Cl)cc21`: “inactive”.
Same read-out and setting: next, `CNc1ccccc1`: “inactive”; `C/C=C(\C)C(=O)OC/C=C(\C)CCC=C(C)C`: “inactive”.
Same read-out and setting: in the case of `Cc1ccc(C)o1` it was “inactive”.
In the case of `O=c1oc2c(O)c(O)cc3c(=O)oc4c(O)c(O)cc1c4c23`, the activation was -1.21% [at 13.5 µM].
Turning to `COC(=O)CCCCC(=O)O`, the Potency result was “inactive”.

Values taken from PubChem BioAssay (Tox21).
